Screens (PubChem)
This is a sample that favours compounds with a hit; in the whole collection about 7.5% have one here.
Luc counter: counter-screen: inhibitors of Kinase-Glo firefly luciferase; Kinase-Glo luciferase, ATP luminescence, 8 min; 200,000 compounds, 0.28% hits; Potency, µM (top dose mostly 38.3 µM), most hits filed as inhibitors; further: nearly all actives have a fitted effect of over 60% in size
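Light output from Kinase-Glo luciferase with luciferin and 10 uM ATP in 50 mM imidazole pH 7.2, KCl, MgCl2, Tween 20, BSA; compound pin-delivered, 8-min ambient incubation, then luminescence read.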
NPC1 promoter act: activates the NPC1 promoter | Potency, µM (titrated, usually from 9.22 µM), usual class: activators | Huh7 NPC1 promoter luciferase reporter, 24 h | 320,000 compounds, 2.4% hits; further: nearly all actives have a fitted effect of over 60% in size
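NPC1 promoter–luciferase Huh7 cells; 24 h compound; luminescence.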
SMN2 splice up: increases expression of the SMN2 splice variant | HEK293 SMN2-luciferase splicing reporter, luminescence, 30-36 h | Potency, µM (highest dose often 46.1 µM), most hits filed as activators | 210,000 compounds, 2.8% hits | AID 1458; further: nearly all actives have a fitted effect of over 55% in size
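HEK293 cells carry an SMN2 […]–luciferase reporter in which exon 7 inclusion puts luciferase in frame. Cells were plated 10-12 h before compound addition, then incubated 30-36 h at 37C. ONE-Glo luminescence was read; sodium butyrate at 4.5 mM final served as control.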
FLuc modulator: firefly luciferase modulation, counter-screen for miR-21 project. Potency, µM (top dose mostly 57.5 µM), most hits filed as inhibitors. purified FLuc, Km substrates, luminescence inhibition. P08659. 360,000 compounds, 6.9% hits; further: nearly all actives have a fitted effect of over 55% in size
Target sequence (P08659 whole entry, looked up): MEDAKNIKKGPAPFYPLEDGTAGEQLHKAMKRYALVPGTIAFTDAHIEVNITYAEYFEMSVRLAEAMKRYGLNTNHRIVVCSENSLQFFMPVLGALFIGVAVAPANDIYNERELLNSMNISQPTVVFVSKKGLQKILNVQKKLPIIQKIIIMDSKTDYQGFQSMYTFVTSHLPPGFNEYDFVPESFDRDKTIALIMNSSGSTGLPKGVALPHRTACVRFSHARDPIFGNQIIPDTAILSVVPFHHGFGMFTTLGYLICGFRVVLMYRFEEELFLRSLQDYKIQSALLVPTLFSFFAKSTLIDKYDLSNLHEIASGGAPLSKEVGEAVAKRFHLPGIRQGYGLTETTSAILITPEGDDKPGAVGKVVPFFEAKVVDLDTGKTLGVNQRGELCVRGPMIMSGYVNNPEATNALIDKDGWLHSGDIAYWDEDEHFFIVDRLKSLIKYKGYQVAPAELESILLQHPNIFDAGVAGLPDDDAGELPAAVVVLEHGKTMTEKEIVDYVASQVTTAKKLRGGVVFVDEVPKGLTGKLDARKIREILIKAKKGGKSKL
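Biochemical qHTS of compounds, final roughly 60 µM downward over six points, against 10 nM purified firefly luciferase using Km concentrations of substrates (10 uM D-luciferin, 10 uM ATP) in Tris acetate pH 7.5 buffer; luminescence output.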
ELG1 genotox: inducers of genotoxicity in HEK293T ELG1-luciferase cells; HEK293T ELG1-luciferase reporter, luminescence, 16 h; Potency, µM (highest dose often 46 µM), usual class: activators; 330,000 compounds, 1.3% hits; further: nearly all actives have a fitted effect of over 60% in size
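Luminescence read-out: rising ELG1-luciferase signal, reflecting elevated ELG1 protein under genetic stress, flags genotoxic compounds. Cells were treated for 16 hr at 37 °C before ONE-Glo detection.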
Rab9 prom act: activates the Rab9 promoter. Huh7 Rab9 promoter-luciferase reporter, luminescence, 24 h. Potency, µM (series often up to 9.22 µM), actives largely listed as activators. 320,000 compounds, 2.8% hits. AID 485297; further: nearly all actives have a fitted effect of over 60% in size
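Luminescence from Amplite-detected luciferase (10 minutes, ambient) reports Rab9 promoter activation. Before that, stable Rab9-luciferase Huh7 cells (1500/well, reduced-serum OP-MEM I plus 10% FBS) were exposed to compound for 24 hours at 37C.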
Large screens that a line does not name were inactive. The call rests on the fitted dose curve; in most records, active means well fitted curve in the direction sought with a large enough effect; inconclusive means small, poorly fitted or top-dose-only effect, or another doubt; inactive means no such curve, though single readings can be large; an effect the other way counts as inactive or inconclusive.

COc1ccc2[nH]c3c(=O)n(Cc4ccc(C(=O)N5CCC(C(N)=O)CC5)cc4)c(=S)[nH]c3c2c1	FLuc modulator 21.3µM
Cc1ccc2nc(NCCc3ccc(Cl)cc3)c3nncn3c2c1	SMN2 splice up inconclusive (no result: Luc counter)
Nc1ccc(C(=O)Oc2ccccc2)c(O)c1	SMN2 splice up inconclusive (no result: NPC1 promoter act, FLuc modulator, ELG1 genotox, Rab9 prom act)
CN(C)CC(O)CN1C(=O)N(CN2C(=O)N(CC(O)CN(C)C)C(=O)C2(C)C)C(C)(C)C1=O (centres undefined)	none
Cc1ccccc1-c1nc(-c2ccc(NC(=O)c3ccc4c(c3)OCO4)cc2)no1	FLuc modulator inconclusive, ELG1 genotox inconclusive
COc1cccc(-c2nnc(SCC3CNC(=O)O3)n2-c2ccc(Cl)cc2)c1 (centres undefined)	none (no result: Luc counter, SMN2 splice up)
Cc1ccc(SCC(=O)c2c(C)nc3cc(C)ccn23)cc1	none
CNCc1ccccc1OCc1ccc(F)cc1	none
COc1cccc(-c2ccc(-c3noc(-c4cccs4)n3)c(OC)n2)c1	FLuc modulator 10.7µM, ELG1 genotox inconclusive (no result: SMN2 splice up)
O=C(c1nn2c(C(F)(F)F)cc(-c3ccccc3)nc2c1Cl)N1CCN2CCCC2C1 (centres undefined)	none (no result: Luc counter, SMN2 splice up)
CCOc1ccc(/C=C2\SC(=S)N(CCC(=O)O)C2=O)cc1	FLuc modulator 1.69µM (no result: Luc counter, SMN2 splice up)
COc1ccc(/C=C2\SC(=S)N(CCC(=O)N3CCCCC3)C2=O)cc1	FLuc modulator inconclusive (no result: Luc counter, SMN2 splice up)
Cc1cc(NC(=O)CSc2nc3c(sc4ccccc43)c(=O)n2CCCN2CCOCC2)n[nH]1	SMN2 splice up 35µM
CCc1ccc(-n2c(=O)c3ccc(C(=O)NCCc4ccccc4)cc3n(Cc3ccccc3C#N)c2=O)cc1	none (no result: Luc counter, NPC1 promoter act, ELG1 genotox, Rab9 prom act)
c1ccc(OCCCN2CCCC2)cc1	none
Nc1ccc(NC(=O)c2ccc(C(=O)Nc3ccc(N)cc3)cc2)cc1	none (no result: Luc counter, SMN2 splice up)
Cc1ccc(OCC(=O)NC(=S)Nc2ccc(Br)cn2)cc1C	none
COc1cccc(OC)c1OCCCN1CCC(Cc2ccccc2)CC1	none (no result: Luc counter, SMN2 splice up)
O=C(CSc1nc(-c2ccc(F)cc2)cs1)N1CCOCC1	FLuc modulator inconclusive, ELG1 genotox 18µM, Rab9 prom act inconclusive
O=C(O)c1c(Cl)nc2ccccn12	none
O=C1CC(c2ccccc2)CC(O)=C1C=Nc1ccc(Cl)cc1 (centres undefined)	none
COc1cccc(CNC(=O)CCn2c(=O)c3cccn3c3ccc(F)cc32)c1OC	none (no result: Luc counter, NPC1 promoter act, SMN2 splice up, ELG1 genotox, Rab9 prom act)
IC(I)I	none (no result: Luc counter, NPC1 promoter act, FLuc modulator, ELG1 genotox, Rab9 prom act)
COc1cc(C2SCCS2)cc(Br)c1Oc1ncccc1[N+](=O)[O-]	none (no result: Luc counter, SMN2 splice up)
O=C(Nc1nnc(-c2cccs2)s1)c1cccc(F)c1	NPC1 promoter act 1.8µM, SMN2 splice up 8.9µM, FLuc modulator inconclusive, ELG1 genotox inconclusive, Rab9 prom act 0.89µM
CCn1c(SCC(=O)c2ccc(Cl)cc2)nnc1C(C)C	NPC1 promoter act inconclusive, FLuc modulator 19µM, ELG1 genotox inconclusive, Rab9 prom act inconclusive
O=C(Nc1ccccn1)c1ccc2ccccc2n1	Luc counter inconclusive, NPC1 promoter act inconclusive, SMN2 splice up 11µM, FLuc modulator 0.95µM, ELG1 genotox inconclusive, Rab9 prom act 4.5µM
C[C@@H]1CCCN(C[C@@H](O)CN2CCCc3ccccc32)C1	none (no result: NPC1 promoter act, FLuc modulator, ELG1 genotox, Rab9 prom act)
O=C(Nc1ccc(C(=O)N2CCCCC2)cc1)C1=CSCCO1	NPC1 promoter act 2.8µM, FLuc modulator 12µM, ELG1 genotox inconclusive, Rab9 prom act inconclusive (no result: Luc counter, SMN2 splice up)
CCc1ccc(C(=O)/C=C2\Sc3ccccc3NC2=O)cc1	FLuc modulator 13µM (no result: SMN2 splice up)
CN(C(=O)c1cccc(S(=O)(=O)N2CCOCC2)c1)c1c(N)n(Cc2ccccc2)c(=O)[nH]c1=O	none (no result: Luc counter, SMN2 splice up)
COC(=O)c1sccc1NC(=O)c1ccc2c(c1)OCO2	none
Cc1cccc(NC(=O)CC(C)(C)C)c1	none (no result: SMN2 splice up)
CC1CCc2sc(C(=O)NC3CCCCC3)cc2C1 (centres undefined)	NPC1 promoter act 1.78µM, FLuc modulator inconclusive, ELG1 genotox inconclusive, Rab9 prom act 3.55µM (no result: Luc counter, SMN2 splice up)
COc1ccc(NC(=S)c2ccc(N(C)C)cc2)cc1	NPC1 promoter act 4µM, SMN2 splice up 11µM, FLuc modulator 2.1µM, ELG1 genotox inconclusive, Rab9 prom act 1.3µM
CCc1ccc(C(=O)COC(=O)c2cccnc2Cl)cc1	FLuc modulator 0.43µM
COc1ccc(/C=N/NC(C)(C)C)c(OC)c1	none
CCOC(=O)CSc1nnc(NC(=O)c2ccc3c(c2)OCO3)s1	FLuc modulator 1.1µM (no result: Luc counter, SMN2 splice up)
Cc1nc2nc(CNC(=O)OC(C)(C)C)nn2c(C)c1CCC(=O)NCc1ccccc1Cl	none (no result: Luc counter, NPC1 promoter act, ELG1 genotox, Rab9 prom act)
Oc1ccccc1-c1nc(/C=C/c2ccccc2Cl)nn1-c1ccccc1	FLuc modulator 6.01µM (no result: Luc counter, NPC1 promoter act, ELG1 genotox, Rab9 prom act)
Fc1ccc2nc(N3CCOCC3)sc2c1	NPC1 promoter act inconclusive, SMN2 splice up inconclusive, FLuc modulator inconclusive, ELG1 genotox inconclusive, Rab9 prom act inconclusive
C/C(=N/OC(=O)c1ccc(C(F)(F)F)cc1)c1oc(C)nc1C	FLuc modulator 12µM (no result: Luc counter, SMN2 splice up)
O=C(N/N=C/c1ccc(Br)cc1)c1ccc(F)cc1	NPC1 promoter act inconclusive, SMN2 splice up 13µM, FLuc modulator 6µM, ELG1 genotox inconclusive
COc1ccc(NC(=S)N2CCCC(c3nc4ccc(C)cc4[nH]3)C2)c(OC)c1 (centres undefined)	FLuc modulator 13.5µM (no result: SMN2 splice up)
c1ccc2cc(-c3cc4ccccn4c3)ccc2c1	NPC1 promoter act 3.2µM, SMN2 splice up 11µM, FLuc modulator 0.85µM, ELG1 genotox 3.7µM, Rab9 prom act 3.2µM
COc1ccccc1Nc1ccc(C(=O)NC2CCCCC2)cn1	FLuc modulator 13µM, ELG1 genotox inconclusive
